# From PubChem BioAssay (NCATS)
# Where “and” joins values, the source holds several entries; their conditions need not be identical. Identical values can stand only once. Inconclusive results are not listed. A call without a number means that no potency is given here. Calls of active or inactive are those of the source. Unless noted, calls follow the shape of the dose curve; as a rule, active = well fitted curve in the direction sought with a large enough effect; inconclusive = small, poorly fitted or top-dose-only effect, or another doubt; inactive = no such curve, though single readings can be large; an effect the other way counts as inactive or inconclusive.
# What was measured:
# [1] = target: Calcium and integrin-binding protein 1 (Homo sapiens) (UniProt Q99828); assay: Validation qHTS for Identification of Calcium Integrin Binding protein 1 (CIB1) Competitor (AID 1508618)
# Sequence of Calcium and integrin-binding protein 1 (Homo sapiens) (Q99828 whole entry, looked up): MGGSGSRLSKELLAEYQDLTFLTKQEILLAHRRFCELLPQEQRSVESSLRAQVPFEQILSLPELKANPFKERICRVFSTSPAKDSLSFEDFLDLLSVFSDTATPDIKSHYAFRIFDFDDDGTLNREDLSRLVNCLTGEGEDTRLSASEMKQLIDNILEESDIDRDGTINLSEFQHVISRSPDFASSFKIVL
# In short: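 In this qHTS validation, the LOPAC set (up to 114 uM) was tested for blocking CIB1 binding to a fluorescein-tagged alphaIIb peptide, with FP detection at 480/540 nm.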
# [2] = target: Calcium and integrin-binding protein 1 (Homo sapiens) (UniProt Q99828); assay: Primary qHTS for Identification of Calcium Integrin Binding Protein 1 (CIB1) Competitor (AID 1508620);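 also: GST tagged CIB1 binding a fluorescein labelled alphaIIb integrin peptide tracer; top concentration of the series differs between compounds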
# In short: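 Fluorescence polarization competition: CIB1-GST (1 uM final) preincubated with compound 15 min at room temperature, then FITC-labeled alphaIIb peptide (100 nM final) added for another 15 min. Polarization read at Ex 480/Em 540.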
# [3] = Counterscreen qHTS for small molecule stabilizers of the endoplasmic reticulum resident proteome: GLuc-NoTag assay (AID 1508627); also: series mostly up to about 76 µM
# In short: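 Secreted GLuc lacking the SERCaMP modification is measured in SH-SY5Y cells exposed to compound for 19 h and then to thapsigargin (100 nM, 4 h) to deplete ER calcium; hits retested at 11 concentrations, up to 76.6 uM.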
# [4] = A High-Content qHTS Against Drug Library for the Identification of Small Molecules that Inhibit DYT1 Early Onset Primary Dystonia-Associated Cell Pathology (AID 1645839; calls by dose curve; also: series mostly up to about 46 µM)
# In short: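 Induced EGFP-delE TorsinA cells are imaged after 48 h of compound treatment. Punctate fusion-protein distribution gives the %pathology value, while nuclei counts flag toxicity. Wild-type EGFP-hTOR1A cells define the normal pattern.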
# [5] = target: Cytochrome P450 2D6 (Homo sapiens) (UniProt P10635); assay: Cytochrome P450 family 2 subfamily D member 6 (CYP2D6) small molecule antagonists: luciferase biochemical (cell-free) qHTS assay (AID 1645840; active = well fitted curve in the direction sought with a large enough effect in the repeat runs; an effect the other way counts as inactive or inconclusive; also: nearly all actives have a fitted effect of over 55% in size; also: potency is read from the fitted curve at half-maximal effect; as to activity change, negative = inhibition: series mostly up to about 57 µM)
# Sequence of Cytochrome P450 2D6 (Homo sapiens) (P10635 whole entry, looked up): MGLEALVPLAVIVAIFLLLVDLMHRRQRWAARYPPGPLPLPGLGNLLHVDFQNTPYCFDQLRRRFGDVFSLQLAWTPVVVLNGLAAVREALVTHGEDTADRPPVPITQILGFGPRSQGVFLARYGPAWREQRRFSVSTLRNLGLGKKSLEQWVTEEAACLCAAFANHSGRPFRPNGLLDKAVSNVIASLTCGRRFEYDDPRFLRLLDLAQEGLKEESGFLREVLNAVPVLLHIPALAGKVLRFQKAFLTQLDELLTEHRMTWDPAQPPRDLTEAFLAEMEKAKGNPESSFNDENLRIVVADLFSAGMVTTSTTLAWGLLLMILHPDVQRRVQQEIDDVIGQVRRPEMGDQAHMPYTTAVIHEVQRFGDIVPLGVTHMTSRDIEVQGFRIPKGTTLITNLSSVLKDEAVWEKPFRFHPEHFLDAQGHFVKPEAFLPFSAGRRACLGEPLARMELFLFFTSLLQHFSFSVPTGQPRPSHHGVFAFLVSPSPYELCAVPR
# In short: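 P450-Glo CYP2D6 system: proluciferin substrate converted by enzyme to luciferin, read by luminescence proportional to activity. Enzyme-substrate mix with compound 10 min at room temperature, then NADPH regeneration 1 h before detection reagent.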
# [6] = target: Cytochrome P450 2C9 (Homo sapiens) (UniProt P11712); assay: Cytochrome P450 family 2 subfamily C member 9 (CYP2C9) small molecule antagonists: luciferase biochemical (cell-free) qHTS assay (AID 1645842; active = well fitted curve in the direction sought with a large enough effect in the repeat runs; an effect the other way counts as inactive or inconclusive; also: nearly all actives have a fitted effect of over 55% in size; also: potency is read from the fitted curve at half-maximal effect; as to activity change, negative = inhibition: series mostly up to about 57 µM)
# Sequence of Cytochrome P450 2C9 (Homo sapiens) (P11712 whole entry, looked up): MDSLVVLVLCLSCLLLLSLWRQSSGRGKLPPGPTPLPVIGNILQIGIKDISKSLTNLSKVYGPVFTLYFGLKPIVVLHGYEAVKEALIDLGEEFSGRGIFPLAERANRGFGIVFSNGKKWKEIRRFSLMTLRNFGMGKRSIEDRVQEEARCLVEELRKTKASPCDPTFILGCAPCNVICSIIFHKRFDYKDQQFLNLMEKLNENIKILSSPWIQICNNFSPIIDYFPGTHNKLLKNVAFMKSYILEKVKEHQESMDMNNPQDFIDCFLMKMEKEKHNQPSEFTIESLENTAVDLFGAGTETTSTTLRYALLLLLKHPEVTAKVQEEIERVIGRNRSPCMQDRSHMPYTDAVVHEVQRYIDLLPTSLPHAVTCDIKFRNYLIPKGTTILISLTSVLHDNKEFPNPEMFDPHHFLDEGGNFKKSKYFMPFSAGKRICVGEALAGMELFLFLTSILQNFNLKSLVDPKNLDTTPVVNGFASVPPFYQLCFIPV
# In short: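 P450-Glo CYP2C9 system: proluciferin substrate with enzyme in mix containing 0.4% BSA, 10 min at room temperature, then NADPH regeneration solution added and incubated 1 h at 37C. Detection reagent stopped reaction; luminescence read after 20 min as RLU.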
# [7] = target: Papain (Carica papaya) (UniProt P00784); assay: Primary qHTS assay for inhibitors of the protease papain (AID 1645873);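 also: papain turnover of Z-FR-AMC read as the AMC fluorescence gain over 10 min; series mostly up to about 50 µM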
# Sequence of Papain (Carica papaya) (P00784 whole entry, looked up, the tested form may be a part): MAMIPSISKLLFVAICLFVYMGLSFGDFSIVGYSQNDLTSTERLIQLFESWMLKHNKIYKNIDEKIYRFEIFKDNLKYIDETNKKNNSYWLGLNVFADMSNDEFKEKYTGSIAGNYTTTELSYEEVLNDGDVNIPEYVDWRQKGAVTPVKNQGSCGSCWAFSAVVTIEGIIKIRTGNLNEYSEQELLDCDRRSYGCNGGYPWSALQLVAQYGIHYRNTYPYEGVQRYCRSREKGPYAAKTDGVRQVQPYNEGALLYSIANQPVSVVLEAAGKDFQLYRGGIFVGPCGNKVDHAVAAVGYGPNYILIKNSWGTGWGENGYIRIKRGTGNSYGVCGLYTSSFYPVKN
# [8] = Primary qHTS for inhibitors of nuclear receptor binding SET domain protein 2 (NSD2) in an isogenic RCH-ACV NSD2 p.E1099K mutant (9B) (AID 1645876); also: nearly all actives have a fitted effect of over 70% in size; also: potency is read from the fitted curve at half-maximal effect
# [9] = Primary qHTS for inhibitors of nuclear receptor binding SET domain protein 2 (NSD2) in an RCH-ACV wild type WT cells (2C) (AID 1645877); also: nearly all actives have a fitted effect of over 70% in size; also: potency is read from the fitted curve at half-maximal effect
# [10] = target: Catechol O-methyltransferase (Homo sapiens) (UniProt P21964); assay: Confirmatory Screen for Target Class Profiling of Small Molecule Inhibitors of Methyltransferases (AID 1745852); conditions: MTase-Glo luminescence, SAH detection, recombinant enzyme; measured here: COMT max response; stronger effect = lower value
# Sequence of Catechol O-methyltransferase (Homo sapiens) (P21964 whole entry, looked up): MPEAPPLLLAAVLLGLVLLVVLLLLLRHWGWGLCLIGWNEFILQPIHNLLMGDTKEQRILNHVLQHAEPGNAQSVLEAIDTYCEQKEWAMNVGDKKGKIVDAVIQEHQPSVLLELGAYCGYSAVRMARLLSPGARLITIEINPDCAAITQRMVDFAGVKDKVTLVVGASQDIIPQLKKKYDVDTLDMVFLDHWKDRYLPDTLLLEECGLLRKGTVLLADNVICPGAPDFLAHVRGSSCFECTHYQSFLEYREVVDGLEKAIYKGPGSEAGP
# [11] = Cell Viability qHTS for small molecule stabilizers of the endoplasmic reticulum resident proteome (AID 1508629); conditions: cell viability counter-screen, 100 nM thapsigargin for final 4 h;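 also: human SH-SY5Y neuroblastoma cells carrying the GLuc-SERCaMP reporter; compound exposure about 46 h in total before the viability read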
# [12] = Primary qHTS for small molecule stabilizers of the endoplasmic reticulum resident proteome: Secreted ER Calcium Modulated Protein (SERCaMP) assay (AID 1508630)
# In short: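 The SH-SY5Y reporter protocol was run at 3 concentrations up to 38.3 uM (primary) or 11 concentrations (follow-up): 16 h compound, 100 nM thapsigargin for 4 h, then extracellular luciferase luminescence.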
# [13] = target: Cytochrome P450 3A4 (Homo sapiens) (UniProt P08684); assay: Cytochrome P450 family 3 subfamily A member 4 (CYP3A4) small molecule antagonists: luciferase qHTS assay (AID 1645841; active = well fitted curve in the direction sought with a large enough effect in the repeat runs; an effect the other way counts as inactive or inconclusive; also: nearly all actives have a fitted effect of over 45% in size)
# Sequence of Cytochrome P450 3A4 (Homo sapiens) (P08684 whole entry, looked up): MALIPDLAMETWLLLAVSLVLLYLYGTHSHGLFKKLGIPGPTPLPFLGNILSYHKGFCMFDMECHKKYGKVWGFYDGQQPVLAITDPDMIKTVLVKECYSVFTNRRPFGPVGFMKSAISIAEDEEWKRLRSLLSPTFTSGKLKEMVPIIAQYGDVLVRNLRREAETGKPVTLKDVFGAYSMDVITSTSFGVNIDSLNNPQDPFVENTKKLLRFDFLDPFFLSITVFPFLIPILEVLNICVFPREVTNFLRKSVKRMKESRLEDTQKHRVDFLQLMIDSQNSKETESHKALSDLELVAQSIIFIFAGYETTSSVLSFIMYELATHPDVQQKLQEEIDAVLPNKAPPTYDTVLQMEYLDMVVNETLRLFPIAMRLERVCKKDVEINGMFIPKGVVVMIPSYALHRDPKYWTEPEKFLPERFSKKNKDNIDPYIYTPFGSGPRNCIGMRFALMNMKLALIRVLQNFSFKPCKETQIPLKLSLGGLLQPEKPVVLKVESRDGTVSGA
# In short: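 P450-Glo CYP3A4 enzyme with proluciferin substrate was preincubated with DMSO-dissolved compounds for 10 min at room temperature. NADPH regeneration solution started a 1 h reaction. Detection reagent stopped it, and luminescence was read after 20 min.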
compound,measurement,setting,value
CC1=C(C)C(=O)C(CCCCC#CCCCC#CCO)=C(C)C1=O,outcome,[1],inactive
same,Potency,[2],inactive
same,Potency,[3],inactive
same,Potency,[4],inactive
same,Potency,[5],4.9 µM (active)
same,Potency,[6],3.09 µM (active)
same,Potency,[7],inactive
same,Potency,[8],18.8 µM (active)
same,Potency,[9],10.6 µM (active)
same,activity,[10],4.09%
CN(C)CC/C=C1\c2ccccc2COc2ccccc21,outcome,[1],inactive
same,Potency,[2],inactive
same,Potency,[3],inactive
same,Potency,[5],1.95 µM (active)
same,Potency,[7],inactive
CCCCNc1ccc(C(=O)OCCN(C)C)cc1,outcome,[1],inactive
same,Potency,[2],inactive
same,Potency,[3],inactive
same,max response,[11],13.7% (inactive) and 3.85% (inactive) and 11.6% (inactive)
same,Potency,[12],inactive
same,Potency,[4],inactive
same,Potency,[7],inactive
same,Potency,[8],inactive
same,Potency,[9],inactive
CN1C(=O)CC[C@H]1c1cccnc1,outcome,[1],inactive
same,Potency,[2],inactive
same,Potency,[12],inactive
same,Potency,[4],inactive
same,Potency,[5],inactive
same,Potency,[6],inactive
same,Potency,[7],inactive
same,Potency,[8],inactive
same,Potency,[9],inactive
CCOC(=O)c1cnc2c(cnn2CC)c1NN=C(C)C,outcome,[1],inactive
same,Potency,[2],inactive
same,Potency,[3],inactive
same,max response,[11],4.21% (inactive)
same,Potency,[12],inactive
same,Potency,[4],inactive
same,Potency,[5],inactive
same,Potency,[9],inactive
c1cnc(N2CCN(Cc3ccc4c(c3)OCO4)CC2)nc1,outcome,[1],inactive
same,Potency,[2],inactive
same,Potency,[12],inactive
same,Potency,[4],inactive
same,Potency,[5],0.871 µM (active)
same,Potency,[6],11 µM (active)
same,Potency,[7],inactive
same,Potency,[8],inactive
same,Potency,[9],inactive
Cc1scc2c1N(C(=O)CN1CCN(C)CC1)c1ccccc1NC2=O,outcome,[1],inactive
same,Potency,[2],inactive
same,Potency,[12],inactive
same,Potency,[4],inactive
same,Potency,[5],inactive
same,Potency,[6],inactive
same,Potency,[7],inactive
same,Potency,[8],inactive
same,Potency,[9],inactive
N[C@@H](COP(=O)(O)O)C(=O)O,outcome,[1],inactive
same,Potency,[2],inactive
same,Potency,[12],inactive
same,Potency,[4],inactive
same,Potency,[5],inactive
same,outcome,[13],inactive
same,Potency,[6],inactive
same,Potency,[7],inactive
same,Potency,[8],inactive
same,Potency,[9],inactive
CN1CCN(C2=Nc3ccccc3Oc3ccc(Cl)cc32)CC1,outcome,[1],inactive
same,Potency,[2],inactive
same,Potency,[3],inactive
same,max response,[11],14.4% (inactive)
same,Potency,[5],3.89 µM (active)
same,Potency,[7],inactive
COc1ccc([C@@H]2Sc3ccccc3N(CCN(C)C)C(=O)[C@@H]2OC(C)=O)cc1,outcome,[1],inactive
same,Potency,[2],inactive
same,Potency,[12],inactive
same,Potency,[4],inactive
same,Potency,[5],inactive
same,Potency,[6],inactive
same,Potency,[7],inactive
same,Potency,[8],inactive
same,Potency,[9],inactive
NCCCNCCSP(=O)(O)O,outcome,[1],inactive
same,Potency,[2],inactive
same,Potency,[12],inactive
same,"% pathology change, negative = correction",[4],18.3% [at 9.22 µM] (inactive)
same,"activity change, negative = inhibition",[5],-0.206% [at 11.5 µM] (inactive)
same,Potency,[7],inactive
same,outcome,[8],inactive [at 9.23 µM]
same,"activity change, negative = cell killing",[9],5.49% [at 9.23 µM] (inactive)
CCN(Cc1ccncc1)C(=O)C(CO)c1ccccc1 (centres undefined),outcome,[1],inactive
same,Potency,[2],inactive
same,Potency,[12],inactive
same,Potency,[4],inactive
same,Potency,[5],inactive
same,Potency,[7],inactive
same,Potency,[8],inactive
same,Potency,[9],inactive
O=C1CC2(CCCC2)CC(=O)N1CCCCN1CCN(c2ncccn2)CC1,outcome,[1],inactive
same,Potency,[2],inactive
same,Potency,[12],inactive
same,Potency,[4],inactive
same,Potency,[5],17.4 µM (active) and 13.5 µM (active)
same,Potency,[6],inactive
same,Potency,[7],inactive
same,Potency,[8],inactive
same,Potency,[9],inactive
NC/C=C/C(=O)O,outcome,[1],inactive
same,Potency,[2],inactive
same,Potency,[12],inactive
same,Potency,[4],inactive
same,Potency,[5],inactive
same,Potency,[7],inactive
same,Potency,[8],inactive
same,Potency,[9],inactive
O=c1[nH]c(=O)n([C@H]2C[C@H](O)[C@@H](CO)O2)cc1Br,outcome,[1],inactive
same,Potency,[2],inactive
same,Potency,[12],inactive
same,Potency,[4],inactive
same,Potency,[5],inactive
same,Potency,[7],inactive
same,Potency,[8],0.841 µM (active)
same,Potency,[9],0.75 µM (active)
CC(C)NNC(=O)c1ccncc1,outcome,[1],inactive
same,Potency,[2],inactive
same,Potency,[12],inactive
same,Potency,[4],inactive
same,Potency,[5],inactive
same,Potency,[6],inactive
same,Potency,[7],inactive
same,Potency,[8],inactive
same,Potency,[9],inactive
C[N+](C)(C)CCOC(=O)CCC(=O)OCC[N+](C)(C)C,outcome,[1],inactive
same,Potency,[2],inactive
same,Potency,[12],inactive
same,Potency,[4],inactive
same,Potency,[5],inactive
same,Potency,[7],inactive
same,Potency,[8],inactive
same,Potency,[9],inactive
CC(=O)OCC1=C(C(=O)O)N2C(=O)[C@@H](NC(=O)Cc3cccs3)[C@H]2SC1,outcome,[1],inactive
same,Potency,[2],inactive
same,Potency,[12],inactive
same,Potency,[4],inactive
same,Potency,[5],inactive
same,Potency,[6],inactive
same,Potency,[7],inactive
same,Potency,[8],inactive
same,Potency,[9],inactive
CN(C)C(=O)Oc1cccc([N+](C)(C)C)c1,outcome,[1],inactive
same,Potency,[2],inactive
same,Potency,[12],inactive
same,Potency,[4],inactive
same,Potency,[5],inactive
same,Potency,[7],inactive
same,Potency,[8],inactive
same,Potency,[9],inactive
O=C(O)CN(CCOCCOCCN(CC(=O)O)CC(=O)O)CC(=O)O,outcome,[1],inactive
same,"activity change, negative = inhibition",[2],0.103% [at 1.07 µM] (inactive)
same,Potency,[12],inactive
same,"% pathology change, negative = correction",[4],13.7% [at 0.369 µM] (inactive)
same,"activity change, negative = inhibition",[5],2.42% [at 0.91 µM] (inactive)
same,Potency,[7],inactive
same,"activity change, negative = viability loss",[8],5.34% [at 0.588 µM] (inactive)
same,"activity change, negative = cell killing",[9],-1.31% [at 0.588 µM] (inactive)
NC1=NCC2c3ccccc3Cc3ccccc3N12 (centres undefined),outcome,[1],inactive
same,Potency,[2],inactive
same,Potency,[12],inactive
same,Potency,[4],inactive
same,Potency,[5],1.55 µM (active)
same,Potency,[7],inactive
same,activity,[10],-1.67%
NC(N)=N/N=C/c1c(Cl)cccc1Cl,outcome,[1],inactive
same,Potency,[2],inactive
same,Potency,[12],inactive
same,Potency,[4],inactive
same,Potency,[5],9.77 µM (active)
same,Potency,[6],inactive
same,Potency,[7],inactive
same,activity,[10],-0.724%
C#CCN(C)CCCOc1ccc(Cl)cc1Cl,outcome,[1],inactive
same,Potency,[2],inactive
same,Potency,[12],inactive
same,Potency,[4],inactive
same,Potency,[5],1.55 µM (active)
same,Potency,[7],inactive
same,Potency,[8],inactive
same,Potency,[9],inactive
CC(N=C(NC#N)Nc1ccncc1)C(C)(C)C (centres undefined),outcome,[1],inactive
same,Potency,[2],inactive
same,Potency,[12],inactive
same,Potency,[4],inactive
same,Potency,[5],21.9 µM (active)
same,Potency,[6],3.89 µM (active)
same,Potency,[7],inactive
same,Potency,[8],inactive
same,Potency,[9],inactive
